Measurements from the supplement of paper PMC6555819.

Tests used:
Assay in all cases: PBM binding z-score (relative to random genomic background probes); higher = stronger binding; sequences stand for … in GC…GCGATTGACAGCGTAGAATGAAGG
[1] = test system: RARb homodimer (NR concentration 270 nM)
Procedure, shortened: (§1)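 Ligand-free nuclear receptor dimers were applied to custom Agilent 4×180K protein-binding microarrays whose double-stranded probes carried direct-repeat seeds, single-nucleotide variants, half-site ablations and random human genomic background sequences in 34-nt variable regions. Incubation lasted 1 h. Binding z-scores were computed against the random background probes from regression-normalized fluorescence.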

[2] = test system: RARg:RXRa (NR concentration 270 nM, RXRa partner concentration 90 nM)
Procedure, shortened: as §1

[3] = test system: RARg homodimer (NR concentration 270 nM)
Procedure, shortened: as §1

[4] = test system: RXRa DBDmut IVT, anti-RXR (DBD mutation: RXRa K156A/R161A, NR concentration 90 nM)
Procedure, shortened: as §1

[5] = test system: RXRa homodimer (NR concentration 180 nM)
Procedure, shortened: as §1

[6] = test system: THRa:RXRa (NR concentration 90 nM, RXRa partner concentration 90 nM)
Procedure, shortened: as §1

[7] = test system: THRa homodimer (NR concentration 90 nM)
Procedure, shortened: as §1

[8] = test system: VDR homodimer (NR concentration 270 nM)
Procedure, shortened: as §1

Sequence | PBM binding z-score [1] | PBM binding z-score [2] | PBM binding z-score [3] | PBM binding z-score [4] | PBM binding z-score [5] | PBM binding z-score [6] | PBM binding z-score [7] | PBM binding z-score [8]
CGAACTAGGTCAGAACAGGACAGTGAAGGATGAT | 1.92 | 2.45 | 3.34 | 0.418 | 1.23 | 3.41 | 0.173 | -0.0967
GGAACGAGTGCATTCGAGTTGATAGCATGGCGAT | -0.91 | -0.352 | 0.0126 | 3.87 | -0.0218 | 1.92 | -1.23 | 4.44
CAAACTAGGTCCCCGGAAGGTCAAAGTCCGCATG | 4.26 | 4.15 | 3.32 | 0.0846 | 3.49 | 2.91 | 1.33 | 2.2
TCATATAGGTAAATGCTAGGTGAAAGGCCGATCT | 0.766 | 0.683 | 0.329 | 1.57 | 0.896 | 1.53 | 0.386 | 0.46
CGTCAAAGTGCAACTAAGGTAACGTAAAGCACGC | 1.18 | 1.58 | 1.59 | 1.13 | 0.815 | 4.99 | 1.18 | 0.128
CCTGCTAGGTCAATGGTTAGCTAAAGCAGCTCGC | 2.6 | 3.3 | 3.9 | 1.65 | 1.78 | 2.11 | 0.48 | -0.158
ATATGTAGGTTACATCCGGGTCACTCAGGCTATG | 3.14 | 3.8 | 2.2 | 0.745 | 3.03 | 3.94 | 2.97 | 2.29
CCTACTGGGCCAAGGGTCATTGATTCCAATGCTC | 3.11 | 3.67 | 3.31 | -0.197 | 3.75 | 2.11 | 0.000297 | 1.68
CCTACTGGGCCATTCAGAGATCATTGATCATATG | -0.395 | -0.116 | 0.345 | -0.0997 | -0.144 | -0.209 | -0.607 | -0.171
TCTGGTTGGTCAAAGGTCACACACTCGAAATGCG | 4.94 | 7.36 | 6.25 | 1.79 | 8.3 | 4.07 | 2.65 | 3.34
CCTACTGGGGCATTCAGAGGTCATTGATCATATG | 4.07 | 5.17 | 3.71 | 0.683 | 3.72 | 3.43 | 1.19 | 3.38
AGAATGAGGTAATTAAGATCAGGGAATTGCGGTC | -0.177 | 0.105 | 0.0569 | -0.166 | 0.198 | 1.34 | 0.328 | -0.255
AGTCAAAGTTCACTCGGTAACGTAAGATTCAGCT | 3.89 | 4.91 | 5.79 | 4.02 | 3.83 | 1.79 | -0.0176 | 4.11
ATACCAAGGTGATCGTGAGGTCGTTGATACTAAC | 1.73 | 2.06 | 1.03 | 0.728 | 1.38 | 3.4 | 2.63 | 2.83
TCTGCAAGGTCAGTTGGTCAGCTAACGAGCTGCC | 3.59 | 4.63 | 5.16 | 2.42 | 2.78 | 3.02 | 0.921 | 1.12
GATACAGGGTCAGCTAGAGGCCAGAGCATGGAAA | 3.06 | 6.77 | 4.51 | 1.31 | 4.26 | 3.01 | 0.132 | 0.805
AATAGAGGGTCATCGTAGGCCAGAGTACGCACAG | 3.48 | 5.35 | 5.12 | 2.46 | 5.77 | 4.26 | 0.0486 | 2.55
TGTCAAAGTTCAAAGGTACCGTAAGTATCCACAC | 4 | 5.69 | 5.77 | 4.44 | 5.81 | 2.65 | -0.264 | 4.24
AGAACAAGGGCAATGAGTTGATAGCACGGGTGGC | 0.907 | 1.1 | 1.4 | 1.14 | 0.654 | 0.418 | -0.2 | 2.73

Sequence | PBM binding z-score [1] | PBM binding z-score [2] | PBM binding z-score [3] | PBM binding z-score [4] | PBM binding z-score [5] | PBM binding z-score [6] | PBM binding z-score [7] | PBM binding z-score [8]
CAGCCTAGGTCAGGGCCAGTACAGGAGGAACGTT | 2.81 | 3.02 | 3.74 | -0.352 | 1.45 | 2.02 | 0.539 | -0.209
CCGACTGGGCCATCAGGTCATTGATATCAACGTT | 2.62 | 2.06 | 1.8 | 0.194 | 1.38 | 3.17 | 2.95 | 1.67
GCTAGTTGGTCACTAAAAGGTCACACACCGGTCG | 5.51 | 5.78 | 5.45 | 0.465 | 5.16 | 3.61 | 1.7 | 2.13
TGAATGAGGTTAAAGACCAGGGAACGTGGCGTCG | 0.539 | 1.91 | 0.92 | 0.895 | 2.95 | 2.14 | 0.297 | 0.179
TAGCCTAGGTTATTCAGGGGCCAGTATAGAAAGC | 0.985 | 3.15 | 0.714 | -0.074 | 0.459 | 1.93 | -0.239 | -0.459
CTCGAAAGGTCGGTTGAGGTGAGTATTCGGATAA | 2.52 | 2.59 | 2.91 | 1.01 | 2.25 | 4.98 | 1.25 | 0.522
TAGCCTAGGTCATGGGCCAGTAAACCACGCGAAC | 2.99 | 4.38 | 5.19 | 0.473 | 3.77 | 3.25 | 1.12 | 0.514
TATACAGGGTCAAAGGCCAGAGTTCGAATGTCGA | 3.91 | 5.81 | 5.41 | 3.27 | 7.53 | 3.61 | 1.03 | 4.77
TGACTGAGGTTATAAGATCAGGGAACGTTGCAAA | 0.146 | 1.59 | 0.985 | 0.64 | 1.87 | 1.58 | -0.016 | 0.435
TCTTGTATATCAAGCAGGTTAAGAAAGCCTGAGT | 0.552 | 0.261 | -0.15 | 0.788 | 0.587 | 0.47 | -0.282 | 0.228
TCTAGCAAGCCAGAGGGTCACTCAAGAGGTACGG | 2.11 | 1.94 | 1.39 | -0.198 | 2.18 | 1.43 | -0.484 | 0.431
GCGACTGGTGCAAAGCAGGTTACCATAAGGTTGG | 0.217 | -0.209 | -0.317 | -0.409 | 0.0236 | 1.93 | -0.397 | -0.448
AGTCAAAGTTTAGGACGAGGTAACGTAAAGCACG | 0.774 | 0.936 | 1.26 | 0.5 | 0.477 | 2.59 | 1.51 | 0.0811
CCTTATGGGTCACGAGGTTATAGCACGACGAGCG | 3.34 | 5.59 | 4.86 | 1.46 | 6.1 | 3.3 | 0.63 | 1.1
CAAACTAGGCCACAGAGGTCAAAGTCCGTGCGTA | 4.87 | 5.71 | 4.91 | 2.16 | 6.16 | 3.95 | 1.62 | 4.03
CGTCCAAGGCCATAGGAGGTCAGTGAAGACAGAT | 3.61 | 2.74 | 3.57 | 0.911 | 1.74 | 3.89 | 1.18 | 1.42
TCATATAGGTAAAGGTGAGAGTCGAACGATATGA | 1.28 | 1.29 | 1.33 | 0.713 | 1.64 | 0.888 | -0.508 | -0.128
CCTACTGGGCCAAGAAGGTCATTGATGCCGATAA | 3.17 | 2.94 | 2.39 | 0.188 | 2.9 | 2.33 | 0.355 | 2.38
CGAACGAGGGCATGAGTTGAAAGCAAATGCCGAT | 0.836 | 1.52 | 1.57 | 2.22 | 1.19 | 1.37 | -0.313 | 1.57

Sequence | PBM binding z-score [1] | PBM binding z-score [2] | PBM binding z-score [3] | PBM binding z-score [4] | PBM binding z-score [5] | PBM binding z-score [6] | PBM binding z-score [7] | PBM binding z-score [8]
TCTTGTATATCAGCAGGTTAAGAAAGCTGGCCAA | 0.756 | 0.511 | 0.266 | 1.05 | 0.75 | 0.759 | 0.0914 | 0.143
CCGACTGGAGCAAGGTTACCATAACGCACAGCCA | 1.15 | 0.461 | 0.534 | 0.587 | 0.971 | 1.16 | 0.379 | 0.142
TCTCGGACGACACGAAGGTCAGAGCTTTCCAGAG | 3.12 | 2.49 | 2.65 | 0.495 | 2 | 1.53 | 0.0855 | 0.189
TCTAGTTGGTCAAAGGTCACAGACTCGAAATGCG | 5.18 | 7.34 | 6.39 | 1.36 | 8.58 | 4.16 | 1.98 | 2.22
TCATATAGGTAAATGCTTGGTGAAAGTCCGATCT | 0.222 | 0.052 | 0.0294 | 1.52 | 0.692 | 0.0324 | 0.34 | 0.414
CCTACTGGGCGATCAGGTCATTGATATCAACGTT | 2.23 | 1.35 | 1.37 | 0.269 | 1.02 | 2.74 | 2.18 | 1.53
ATCGAAAGGTCGAAGATGAGTATACCCACCCGAA | 2.11 | 3.48 | 3.4 | 1.35 | 3.68 | 1.56 | -0.0753 | 0.844
TCTATTAGGTGAAGGGCAACCGACGAGTCCGTTT | 1.59 | 1.07 | 1.35 | 1.57 | 0.977 | 1.42 | 0.828 | 1.67
CAAACTAGGTCACAGCGGTCAAAGTCCGTGCGTA | 4.53 | 5.19 | 5.77 | 1.84 | 3.87 | 3.66 | 1.74 | 2.57
ACAGACAGGGGATGAAGGTAACTCAGGCTATCAT | 0.714 | 0.0982 | 0.418 | 0.422 | 0.188 | 0.765 | 0.491 | -0.173
TCTGGTAGATCAGCAGGTTAAGAAAGCTGGCCAA | -0.132 | -0.135 | -0.628 | 0.128 | 0.256 | 0.0552 | -0.418 | -0.56
TCTTGTAGATCAGCAGGTTAAAAAAGCTGGCCAA | 0.0977 | -0.388 | -0.402 | 0.516 | 0.184 | 0.165 | -0.53 | -0.268
CGAACTAGGTCATTGACAGGACAGTGTATAGTAA | 2.93 | 4.51 | 4.13 | 2.69 | 2.38 | 3.02 | 0.913 | 1.47
CAAACTAGGTCACCGGAAGGTCAAAGTGCGCATG | 5.82 | 8.58 | 7.66 | 2.19 | 6.73 | 4.72 | 3.05 | 3.53
TCTTGTACATCAAGCAGGTTAAGAAAGCCTGAGT | 0.323 | 0.395 | 0.0243 | 0.896 | 0.677 | 0.334 | -0.0584 | 0.438
TCTTGTAGATCCAGCAGGTTAAGAAAGCCTGAGT | -0.0215 | -0.196 | -0.399 | 0.513 | 0.171 | 0.192 | -0.236 | -0.224
TCGAGGAGGTTACCAATGGGGCATTCAGCTTTCT | 1.69 | 2.85 | 1.13 | 0.716 | 1.83 | 1.06 | -0.297 | 0.112
TCTACTAGTTGAAGGGCAACCGACGAGTCCGTTT | 0.815 | 0.16 | 0.311 | 1.11 | 0.353 | -0.216 | -0.254 | 0.707
